Structures are written as SMILES. Records with an inconclusive call do not appear. Unmarked numbers belong to inactive results. Active and inactive are the calls of the source. The call rests on the fitted dose curve.
On the % scale 0 is the no-effect control and ±100 the full control effect.

Sequence of Thyrotropin receptor (Homo sapiens) (P16473 whole entry, looked up): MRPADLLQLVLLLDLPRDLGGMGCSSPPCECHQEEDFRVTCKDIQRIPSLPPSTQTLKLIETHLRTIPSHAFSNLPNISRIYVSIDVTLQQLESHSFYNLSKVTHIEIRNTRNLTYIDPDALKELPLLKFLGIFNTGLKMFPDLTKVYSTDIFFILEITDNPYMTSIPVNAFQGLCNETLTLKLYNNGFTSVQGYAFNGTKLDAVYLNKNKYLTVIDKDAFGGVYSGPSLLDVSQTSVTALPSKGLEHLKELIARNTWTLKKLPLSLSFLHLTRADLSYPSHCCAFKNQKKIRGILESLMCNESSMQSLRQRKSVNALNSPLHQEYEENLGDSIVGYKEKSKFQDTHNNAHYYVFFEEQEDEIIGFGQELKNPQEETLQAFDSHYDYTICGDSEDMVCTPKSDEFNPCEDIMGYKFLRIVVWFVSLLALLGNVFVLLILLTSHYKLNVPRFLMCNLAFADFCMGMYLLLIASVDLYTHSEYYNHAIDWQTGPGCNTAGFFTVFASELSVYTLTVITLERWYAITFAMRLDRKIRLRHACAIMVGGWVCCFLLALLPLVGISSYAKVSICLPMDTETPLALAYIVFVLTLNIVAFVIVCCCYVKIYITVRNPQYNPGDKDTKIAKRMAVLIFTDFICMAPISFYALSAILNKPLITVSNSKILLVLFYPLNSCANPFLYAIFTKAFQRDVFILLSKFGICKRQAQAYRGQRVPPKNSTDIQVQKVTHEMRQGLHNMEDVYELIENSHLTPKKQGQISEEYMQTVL

The assay deals with Thyrotropin receptor (Homo sapiens) (UniProt P16473). In words: qHTS assay to identify small molecule antagonists of the thyroid stimulating hormone receptor (TSHR) signaling pathway (AID 1259385). Further: nearly all actives have a fitted effect of over 20% in size. The note with it: TSHR-HEK293 cAMP HTRF, TSH-stimulated antagonist mode; series mostly up to 92.4 µM; activity change, negative = inhibition: at the top concentration. The text has this:
U.S. Tox21 Program National Center for Advancing Translational Sciences [NCATS] NIH Chemical Genomics Center [NCGC] U.S. Environmental Protection Agency [EPA] National Institutes of Environmental Health Sciences [NIEHS] National Toxicology Program [NTP] U.S. Food and Drug Administration [FDA] Tox21 Assay Overview: TSHR is the receptor for thyrotropin (thyroid stimulating hormone or TSH), a member of the glycoprotein hormone family. TSH is released by the anterior pituitary gland and is the main regulator of thyroid gland growth and development. Upon binding circulating thyrotropin, a G-protein signal cascade activates adenylyl cyclase and […] cAMP concentration is increased. cAMP is a key second messenger involved extensively in cellular signal transduction pathways associated with the majority of G-protein coupled receptors (GPCRs). The activation of these GPCRs by neurotransmitters, lipids, nucleotides, peptides and hormones results in the activation or the inhibition of plasma membrane-bound adenylate cyclase through heterotrimeric G-proteins. A cell-based TSHR assay can be used to screen chemical compounds that modulate TSHR either in agonist or antagonist mode.
Tox21 Assay Protocol Summary: TSHR-Hek293 cells were dispensed at 800 cells/4uL/well in 1536-well white plates using a Multidrop dispenser. After the assay plates were incubated at a 37C/5% CO2 incubator for 18 hrs, 23 nL of compounds dissolved in DMSO, positive controls or DMSO only was transferred to the assay plate by a pin tool, followed by 1 ul medium containing Ro20-1724. For the antagonist mode screening, 1 uL of TSH was added on the top of the cell/compound mixtures to achieve a final agonist concentration of 1.5 ng/mL. After 30 min of incubation at room temperature, 2.5 ul/well of cAMP-d2 and 2.5 ul/well of anti-cAMP-cryptate were added respectively into the assay plates using a Flying Reagent Dispenser. The plates were incubated at room temperature for 1 hr. The fluorescence intensity in the plates was measured using an Envision plate reader. Each test compound was measured at 15 concentrations and in triplicates.
On the technique in general: Quantitative high-throughput screening tests each substance at several concentrations.
As for `C/C=C/c1ccc(O)c(OC)c1`, the call was inactive.
For the compound `C[C@]12C=CC(=O)C=C1CC[C@@H]1[C@@H]2C(=O)C[C@@]2(C)[C@H]1CC[C@]2(O)C(=O)CO`, the compound was classed as inactive.
Still for that read-out and setting: under `CCCCCCCCCCCCCCCCCC(=O)OCC(O)CO` (stereo not given) stands “inactive”; under `CC(C)Cc1ccc(C(C)C(=O)O)cc1` (stereo not given), “inactive”.
The same measure, in the same setting: the result for `O=C(O)CN(CC(=O)O)CC(=O)O` reads “inactive”; that for `CC1=NN(c2ccccc2)C(=O)C1`, “inactive”.
The same measure, in the same setting: under `COCCOCCOC` stands “inactive”; under `COc1cc(O)c(C(=O)c2ccccc2)cc1S(=O)(=O)O`, “inactive”.
In the case of `CN(C)Cc1cc(CN(C)C)c(O)c(CN(C)C)c1`, the result was inactive.
Still for that read-out and setting: the result for `NC(=O)N/N=C/c1ccc([N+](=O)[O-])o1` reads “inactive”; that for `NC(N)=NC(N)=NCCc1ccccc1`, “inactive”; that for `COc1ccc(O)cc1`, “inactive”.
Still for that read-out and setting: under `CCc1cc(C(N)=S)ccn1` stands “inactive”; under `C[C@]12C[C@H](O)[C@H]3[C@@H](CCC4=CC(=O)CC[C@@]43C)[C@@H]1CC[C@@H]2C(=O)CO`, “inactive”.
Consider `N[C@@H](Cc1c[nH]c2ccc(O)cc12)C(=O)O`, for which the “activity change, negative = inhibition” value was 0.889% [at 42.5 µM].
On to `O=C(O)CCCCC1CCSS1` (stereo not given), for which the compound was called inactive.
Still for that read-out and setting: under `OCCCc1ccccc1` stands “inactive”.
Consider `N[C@@H](Cc1c[nH]c2ccccc12)C(=O)O`, for which the “activity change, negative = inhibition” value was -0.953%.
For `CCCCCCCCCCCCCC(=O)OC(C)C`, the call was inactive.
Still for that read-out and setting: under `NC(=O)c1ccc([N+](=O)[O-])cc1Cl` stands “inactive”; under `CC(=O)c1ccc(S(=O)(=O)NC(=O)NC2CCCCC2)cc1`, “inactive”; under `Cc1cccc2ccccc12`, “inactive”.
Same read-out and setting: under `NC(=O)NO` stands “inactive”.
For `Oc1cccc(O)c1`, the compound was called inactive.
On to `CCN1CCCC1=O`, for which the outcome was inactive.
Still for that read-out and setting: under `Cc1c(N(C)CS(=O)(=O)O)c(=O)n(-c2ccccc2)n1C` stands “inactive”; under `CC(C)(C)CC(C)(C)c1ccc(O)c(-n2nc3ccccc3n2)c1`, “inactive”; under `CCCCCCCC(=O)OCC(O)CO` (stereo not given), “inactive”.
Still for that read-out and setting: the result for `CN(C)C=O` reads “inactive”; that for `C1CNCCN1`, “inactive”; that for `Cc1cccc(Nc2cc(Cl)nc(SCC(=O)O)n2)c1C`, “inactive”.
For `CCCCNC(=O)NS(=O)(=O)c1ccc(N)cc1`, the compound was called inactive.
The same measure, in the same setting: under `COc1cc(C=O)ccc1O` stands “inactive”; under `CC(=O)CCC(C)C`, “inactive”.
On the same count and under the same terms, under `c1ccc2[nH]c(-c3cscn3)nc2c1` stands “inactive”; under `O=C(OCc1ccccc1)c1ccccc1`, “inactive”.
Same read-out and setting: the result for `CCCCCCCCOc1ccc(C(=O)c2ccccc2)c(O)c1` reads “inactive”; that for `COC(=O)C1CCC(C(=O)OC)CC1` (stereo not given), “inactive”; that for `O=c1c(-c2ccc(O)cc2)coc2cc(O)cc(O)c12`, “inactive”.
With `O=c1cc[nH]c(=O)[nH]1`, the compound was called inactive.
